In PubChem BioAssay:
Active and inactive are the calls of the source.

Assays:
Albumin (Bos taurus) = Albumin (Bos taurus) (UniProt P02769); test: compounds binding labelled BSA control protein – biochemical, small-molecule microarray, Alexa647 label, 635/667 nm fluorescence, artefact control for SMM control protein annotation, profiling panel (AID 1118); settings: BSA-A647 binding, fluorescence 635 nm, higher = more signal;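 note: score merges 667 nm emission intensity and signal-to-noise per printed compound spot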
[1] = probe aXIP binding to arrayed compounds – biochemical, NeuroSMM set, 635/667 nm fluorescence, primary screen (AID 1119); settings: small-molecule microarray, higher = more signal, called active from +8 up or from −8 down;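 note: probe is the protein aXip251-270 applied at 1 µg/mL to compound-printed slides; binding of probe to printed compounds measured as 667 nm fluorescence plus signal to noise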
[2] = probe aNOTCH3 binding on compound microarray – biochemical, small-molecule microarray, 635/667 nm fluorescence, primary screen (AID 1120); settings: higher = more signal;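 note: probe is a biotin-tagged antibody raised against NOTCH3 rather than NOTCH3 protein; score merges spot fluorescence near 667 nm with spot signal to noise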
[3] = probe aNOTCH2 binding on compound microarray – biochemical, small-molecule microarray, 635/667 nm fluorescence, primary screen (AID 1121); settings: higher = more signal;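 note: score merges feature fluorescence read at 667 nm with its signal to noise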
[4] = target: Carbonic anhydrase 2 (Homo sapiens) (UniProt P00918); test: compounds binding carbonic anhydrase 2 – biochemical, small-molecule microarray, Alexa647-labelled CAII, profiling panel (AID 1122); settings: CAII-A647 binding fluorescence, higher = more signal
[5] = COS7 lysate on small-molecule microarray, probe aHis, 635 nm (AID 1123); settings: COS7 cell lysate, fluorescence, higher = more signal;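 note: z-score combines 667nm fluorescence intensity with signal-to-noise per printed compound spot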
[6] = probe aLAP1 signal on lysate-treated microarray – cell lysate, small-molecule microarray, COS7 lysate, primary screen (AID 1124); settings: probe aLAP1, fluorescence, higher = more signal;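 note: lysate comes from COS7 cells expressing LAP1 and is applied at 0.3 µg/mL; score merges spot fluorescence near 667 nm with signal-to-noise over triplicate slides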
Sam68 (KHDRBS1) = test: compounds binding KHDRBS1 protein – biochemical, small-molecule microarray, 635 nm fluorescence, primary screen (AID 1125); settings: higher = more signal;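 note: score merges 667 nm channel intensity with signal to noise over triplicate slides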
[7] = test system: Chordin-like protein 2 (CHRDL2); test: compounds binding chordin-like 2 – biochemical, small-molecule microarray, 635 nm fluorescence, primary screen (AID 1126); settings: fluorescence 635 nm, higher = more signal;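 note: printed compound slides probed with Chrdl2 protein at 4 µg/mL for 1 h at 4 C; score merges 667 nm emission intensity with signal to noise over three replicate slides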
[8] = target: Concanavalin-A (Canavalia ensiformis) (UniProt P02866); test: compounds binding concanavalin A lectin – biochemical, small-molecule microarray, Alexa647 label, 635 nm, artefact control for SMM control protein annotation, primary screen (AID 1127); settings: ConA-A647 binding fluorescence, higher = more signal;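 note: z combines 667 nm emission intensity with signal-to-noise across three replicate slides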
[9] = compounds binding Alexa647 anti-His antibody – biochemical, small-molecule microarray, 635 nm fluorescence, artefact control for SMM control protein annotation, primary screen (AID 1128); settings: higher = more signal;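 note: score merges feature fluorescence with signal-to-noise for each printed compound spot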
[10] = test system: Human papillomavirus type 1a E7 protein (residues 1-88); test: HPV1a E7 small-molecule binders, primary screen, biochemical, small-molecule microarray, residues 1-88, 635 nm (AID 1129); settings: small-molecule microarray binding, fluorescence 635 nm; higher = more signal
[11] = target: Focal adhesion kinase 1 (Homo sapiens) (UniProt Q05397); test: PTK2 protein binding on printed compound slides – biochemical, small-molecule microarray, 635/667 nm fluorescence, BSA, DTT, primary screen (AID 1130); settings: 635 nm fluorescence, higher = more signal;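 note: composite of spot emission at 667 nm and signal to noise over triplicate slides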
[12] = test system: Fibrinogen (Alexa647-labelled); test: Alexa647-fibrinogen binding to printed small molecules – biochemical, small-molecule microarray, 635/667 nm fluorescence, artefact control for SMM control-protein annotation, profiling panel (AID 1131); settings: fibrinogen-A647 binding fluorescence, higher = more signal;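 note: z-score merges 667 nm fluorescence with per-spot signal-to-noise over triplicate slides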
[13] = target: Follistatin (Homo sapiens) (UniProt P19883); test: FST protein binding to printed compounds – biochemical, small-molecule microarray, 635/667 nm fluorescence, primary screen (AID 1132); settings: 635 nm fluorescence, higher = more signal
[14] = target: Fibroblast growth factor 2 (Homo sapiens) (UniProt P09038); test: basic fibroblast growth factor binding to printed compounds – biochemical, small-molecule microarray, 635/667 nm fluorescence, primary screen (AID 1133); settings: FGF2, fluorescence 635/667, higher = more signal
[15] = JC-1 mitochondrial potential readout, lung cancer cells – cell-based, A549, JC-1 fluorescence, basal, 24 h, 100 nL, profiling panel (AID 1138); settings: higher = more signal;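 note: A549 lung adenocarcinoma cells under basal conditions with no added stimulus; test concentration not given here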
Lefty1 = Lefty1 protein binding to printed compounds – biochemical, small-molecule microarray, 635/667 nm fluorescence, primary screen (AID 1139); settings: fluorescence 635/667, higher = more signal
[16] = test system: wheat germ agglutinin (Triticum aestivum), Alexa647-labelled; test: Alexa647-WGA lectin binding to printed small molecules – biochemical, small-molecule microarray, 635/667 nm fluorescence, artefact control for SMM control-protein annotation, profiling panel (AID 1140); settings: WGA-A647 binding, 635 nm fluorescence, higher = more signal;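 note: score merges 667 nm feature emission with signal to noise over triplicate slides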
[17] = target: Luciferin 4-monooxygenase (Photinus pyralis) (UniProt P08659); test: inhibition of purified Photinus pyralis luciferase – biochemical, luminescence, purified enzyme, 2006 set, primary screen (AID 1141); settings: purified firefly luciferase, SteadyGlo luminescence, 30 min; higher = more signal, called active from +8 up or from −8 down;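 note: cell-free assay with purified firefly luciferase at 100 ng per well in PBS; test concentration not given here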
Chain of Luciferin 4-monooxygenase (Photinus pyralis) (P08659 whole entry, looked up): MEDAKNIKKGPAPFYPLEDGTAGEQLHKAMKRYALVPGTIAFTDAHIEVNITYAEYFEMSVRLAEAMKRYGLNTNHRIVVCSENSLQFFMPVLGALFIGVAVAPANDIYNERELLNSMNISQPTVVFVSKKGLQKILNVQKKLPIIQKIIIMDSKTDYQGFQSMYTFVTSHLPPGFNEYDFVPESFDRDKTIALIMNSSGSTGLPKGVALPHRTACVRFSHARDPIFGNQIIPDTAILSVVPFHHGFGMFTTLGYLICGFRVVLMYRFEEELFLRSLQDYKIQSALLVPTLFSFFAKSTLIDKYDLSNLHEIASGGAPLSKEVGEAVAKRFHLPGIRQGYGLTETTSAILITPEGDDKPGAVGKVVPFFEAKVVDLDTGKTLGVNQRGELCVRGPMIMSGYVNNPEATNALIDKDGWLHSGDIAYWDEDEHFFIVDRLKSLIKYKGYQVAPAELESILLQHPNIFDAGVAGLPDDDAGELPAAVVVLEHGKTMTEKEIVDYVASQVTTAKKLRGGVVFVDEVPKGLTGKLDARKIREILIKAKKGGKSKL

Chain of Concanavalin-A (Canavalia ensiformis) (P02866 whole entry, looked up): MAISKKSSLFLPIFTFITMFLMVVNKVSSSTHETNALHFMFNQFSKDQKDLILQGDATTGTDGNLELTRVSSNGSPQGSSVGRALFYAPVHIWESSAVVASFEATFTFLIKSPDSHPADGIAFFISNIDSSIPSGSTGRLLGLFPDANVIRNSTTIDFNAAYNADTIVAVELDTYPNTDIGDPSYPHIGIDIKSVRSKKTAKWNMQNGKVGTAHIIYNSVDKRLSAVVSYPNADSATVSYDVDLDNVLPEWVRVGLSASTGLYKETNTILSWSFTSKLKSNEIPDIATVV
Chain of Fibroblast growth factor 2 (Homo sapiens) (P09038 whole entry, looked up): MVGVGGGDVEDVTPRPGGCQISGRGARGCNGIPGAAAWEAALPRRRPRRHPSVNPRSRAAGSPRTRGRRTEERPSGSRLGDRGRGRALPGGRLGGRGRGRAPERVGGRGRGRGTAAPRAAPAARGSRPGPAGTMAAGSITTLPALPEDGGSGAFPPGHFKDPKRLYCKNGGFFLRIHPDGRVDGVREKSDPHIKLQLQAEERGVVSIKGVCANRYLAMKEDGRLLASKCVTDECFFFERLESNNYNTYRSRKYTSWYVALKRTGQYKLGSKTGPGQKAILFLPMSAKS
Chain of Albumin (Bos taurus) (P02769 whole entry, looked up): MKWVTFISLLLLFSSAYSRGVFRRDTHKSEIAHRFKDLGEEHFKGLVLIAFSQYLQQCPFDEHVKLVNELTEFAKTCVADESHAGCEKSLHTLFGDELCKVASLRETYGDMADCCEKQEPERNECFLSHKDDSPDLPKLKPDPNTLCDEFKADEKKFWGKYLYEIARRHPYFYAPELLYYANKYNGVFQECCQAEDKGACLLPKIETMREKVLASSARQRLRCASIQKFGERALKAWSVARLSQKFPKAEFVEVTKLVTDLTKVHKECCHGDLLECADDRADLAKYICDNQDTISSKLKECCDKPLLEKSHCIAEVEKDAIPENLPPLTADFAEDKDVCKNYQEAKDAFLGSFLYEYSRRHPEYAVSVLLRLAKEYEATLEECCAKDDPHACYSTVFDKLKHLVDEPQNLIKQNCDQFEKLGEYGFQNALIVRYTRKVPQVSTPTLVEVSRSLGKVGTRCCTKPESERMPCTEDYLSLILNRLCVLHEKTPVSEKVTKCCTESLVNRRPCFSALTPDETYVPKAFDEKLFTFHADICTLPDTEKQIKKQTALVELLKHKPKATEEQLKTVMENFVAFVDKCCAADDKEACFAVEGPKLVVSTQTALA
Chain of Focal adhesion kinase 1 (Homo sapiens) (Q05397 whole entry, looked up): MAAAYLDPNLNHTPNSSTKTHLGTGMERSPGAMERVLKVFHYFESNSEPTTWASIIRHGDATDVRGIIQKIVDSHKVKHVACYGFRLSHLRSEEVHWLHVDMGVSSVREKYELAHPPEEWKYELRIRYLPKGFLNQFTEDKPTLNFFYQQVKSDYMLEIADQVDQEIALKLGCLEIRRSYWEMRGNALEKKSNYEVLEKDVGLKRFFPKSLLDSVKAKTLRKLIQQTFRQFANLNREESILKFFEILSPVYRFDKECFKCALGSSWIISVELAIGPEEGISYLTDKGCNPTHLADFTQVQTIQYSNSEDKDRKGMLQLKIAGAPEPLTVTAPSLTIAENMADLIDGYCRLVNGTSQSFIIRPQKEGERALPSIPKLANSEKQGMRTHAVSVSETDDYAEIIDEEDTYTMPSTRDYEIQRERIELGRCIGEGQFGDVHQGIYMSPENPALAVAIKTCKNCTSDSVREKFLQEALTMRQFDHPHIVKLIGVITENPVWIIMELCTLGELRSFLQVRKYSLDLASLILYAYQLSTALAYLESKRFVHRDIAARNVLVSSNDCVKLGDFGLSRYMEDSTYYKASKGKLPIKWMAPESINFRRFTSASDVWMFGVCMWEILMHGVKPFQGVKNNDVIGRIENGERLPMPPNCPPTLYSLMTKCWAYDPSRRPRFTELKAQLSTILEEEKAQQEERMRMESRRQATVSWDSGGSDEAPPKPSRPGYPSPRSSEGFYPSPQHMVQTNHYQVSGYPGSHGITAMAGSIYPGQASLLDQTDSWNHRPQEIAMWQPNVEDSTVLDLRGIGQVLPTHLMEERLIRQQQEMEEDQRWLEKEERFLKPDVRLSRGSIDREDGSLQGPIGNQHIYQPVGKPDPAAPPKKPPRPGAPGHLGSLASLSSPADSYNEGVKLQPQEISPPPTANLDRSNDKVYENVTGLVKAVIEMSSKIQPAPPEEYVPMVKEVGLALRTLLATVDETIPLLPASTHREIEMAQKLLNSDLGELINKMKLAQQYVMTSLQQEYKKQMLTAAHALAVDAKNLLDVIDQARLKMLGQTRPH
Chain of Follistatin (Homo sapiens) (P19883 whole entry, looked up): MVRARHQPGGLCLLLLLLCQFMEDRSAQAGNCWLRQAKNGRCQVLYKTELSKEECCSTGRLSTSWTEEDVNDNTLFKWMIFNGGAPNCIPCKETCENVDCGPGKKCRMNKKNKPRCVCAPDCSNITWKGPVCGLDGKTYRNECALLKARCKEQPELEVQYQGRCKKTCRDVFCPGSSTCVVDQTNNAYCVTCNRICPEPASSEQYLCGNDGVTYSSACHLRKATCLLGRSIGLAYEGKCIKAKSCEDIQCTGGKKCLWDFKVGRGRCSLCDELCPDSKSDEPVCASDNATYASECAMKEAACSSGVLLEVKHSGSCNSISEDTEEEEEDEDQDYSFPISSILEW

| SMILES | composite z-score (Albumin (Bos taurus)) | composite Z-score [1] | composite z-score [2] | composite z-score [3] | composite z-score [4] | composite z-score [5] | composite z-score [6] | composite z-score (Sam68 (KHDRBS1)) | composite z-score [7] | composite z-score [8] | composite z-score [9] | composite z-score [10] | composite z-score [11] | composite z-score [12] | composite z-score [13] | composite z-score [14] | z-score [15] | composite z-score (Lefty1) | composite z-score [16] | z-score [17] |
| --- | --- | --- | --- | --- | --- | --- | --- | --- | --- | --- | --- | --- | --- | --- | --- | --- | --- | --- | --- | --- |
| COc1ccc([Si](C)(C)[C@H]2[C@H](CC(=O)N(CCO)Cc3ccccc3)O[C@@]3(C(=O)N(Cc4ccc(N5CCOC5=O)cc4)c4ccccc43)[C@@H]2C)cc1 | -0.604 | 0.989 (inactive) | -0.0044 | -0.168 | 0.393 | 0.704 | 0.0474 | 0.641 | 0.457 | 1.06 | 0.845 | 0.0593 | 0.16 | 0.474 | 0.878 | 0.66 | 0.784 | 1.13 | 0.455 | -1.39 (inactive) |
| C=CCNC(=O)[C@@H]1[C@H]2C(=O)O[C@H](c3ccccc3)[C@H](c3ccccc3)N2[C@H](c2ccc(O)cc2)[C@@]12C(=O)Nc1ccccc12 | -0.989 | 0.0737 (inactive) | -0.246 | -0.22 | 0.55 | 1.12 | 0.324 | 0.502 | -0.939 | 0.516 | -0.391 | -0.227 | 0.394 | -0.0121 | 0.981 | 0.143 | 0.715 | 0.52 | 0.567 | -1.03 (inactive) |
| CO[C@H]1O[C@H](CO)[C@@H](OC(=O)Nc2ccccc2)[C@H](OC(=O)Nc2ccccc2-c2ccccc2)[C@@H]1OC(=O)Nc1ccccc1-c1ccccc1 | 0.903 | -0.0038 (inactive) | 0.224 | -0.094 | 0.419 | 1.9 | 0.381 | 1.3 | -0.138 | 1.19 | 2.82 | 1.22 | 1.11 | 0.976 | 1.07 | 0.478 | 0.458 | 0.36 | 1.26 | -1.24 (inactive) |
| COc1ccc(C#Cc2ccc3c(c2)[C@]2(C(=O)N3)[C@H](c3ccc(O)cc3)N3[C@H](c4ccccc4)[C@H](c4ccccc4)OC(=O)[C@H]3[C@@H]2C(N)=O)cc1 | -0.524 | 1.08 (inactive) | -0.299 | -0.147 | 0.662 | 1.25 | 0.0742 | 0.278 | -1.54 | -0.211 | 2.17 | -0.0669 | 0.627 | -0.063 | -0.482 | -0.617 | -1.59 | -0.9 | -0.0907 | -1.44 (inactive) |
| C=CCN1C(=O)[C@@]2(O[C@@H](CCn3cc(CCO)nn3)[C@H]([Si](C)(C)c3ccc(OC)cc3)[C@H]2C)c2cc(N3C(=O)c4cccc5cccc3c45)ccc21 | 0.681 | -0.128 (inactive) | -0.0299 | -0.0703 | 0.455 | 0.249 | 0.15 | 0.966 | 0.0449 | 1.09 | 0.29 | 0.511 | 0.608 | 0.807 | 0.816 | 0.973 | -1.38 | 0.537 | 1.1 | -1.96 (inactive) |
| CC(C)C(=C=CC[C@H](O)c1ccc(OCCO)cc1)C[C@H](O)COCc1ccccc1 | 0.394 | 0.813 (inactive) | 0.0522 | -0.179 | 0.508 | 1.43 | 1.04 | 1.3 | 0.433 | 0.673 | 1.73 | 1.18 | -0.0245 | 0.749 | 1.31 | 1.03 | 2.47 | 0.795 | 0.325 | -2.55 (inactive) |
| COc1ccc([Si](C)(C)[C@@H]2[C@@H](CC(=O)N3CCC[C@H]3CO)O[C@]3(C(=O)N(Cc4ccc(N5CCC5=O)cc4)c4ccccc43)[C@H]2C)cc1 | -0.82 | 0.566 (inactive) | 0.0026 | -0.0624 | 0.415 | 1.05 | -0.31 | 1.31 | 0.183 | 1.08 | 2.01 | 1.13 | 0.983 | 0.406 | 0.712 | 0.589 | 1.55 | 1.04 | 0.0389 | -1.45 (inactive) |
| COC(=O)C1=CC(CCCO)=CC(C2CC2)N(Cc2cc3c(cc2Br)OCO3)C=C1C(=O)OC (stereo not given) | 1.01 | 0.305 (inactive) | 0.102 | 0.0247 | 0.92 | 2.44 | 1.65 | 1.3 | -0.547 | 1.07 | 2.68 | 0.86 | 0.149 | 0.931 | -0.107 | -0.3 | 1.27 | -0.648 | 1.4 | -1.24 (inactive) |
| C=CCC(OC(C)=O)[C@@H]1[C@@H](N(Cc2cc3ccccc3o2)C(=O)c2ccc(-c3ccccc3)cc2)c2cc(OCCCO)ccc2N1C(=O)c1ccc(-c2ccccc2)cc1 (stereo not given in full) | 0.327 | -0.474 (inactive) | 0.061 | -0.148 | 0.301 | 0.568 | 0.0482 | -0.19 | -0.333 | -0.395 | -0.853 | -0.43 | 0.25 | -0.796 | 0.227 | -0.109 | 2.56 | -0.147 | -0.316 | -1.02 (inactive) |
| O=C(O)[C@H]1C[C@H]2C(=O)NCC(=O)N2[C@H]1c1cccc(OCCO)c1 | -0.542 | 0.0953 (inactive) | 0.173 | -0.126 | 0.502 | 0.787 | -0.156 | 0.89 | 0.0805 | 1.09 | 1.48 | 0.221 | 0.457 | 0.742 | 1.27 | 0.161 | 1.14 | -0.13 | 0.655 | -1.6 (inactive) |
| C=C(/C(=C/C[C@H](OC(=O)c1ccncc1)c1cccc(OCCO)c1)c1cc(C(=O)OC)ccc1OC)C(C)C | -0.768 | 0.415 (inactive) | -0.16 | -0.12 | 0.47 | 0.239 | 0.11 | 1.12 | -1.23 | 0.505 | -0.538 | 0.101 | 0.72 | -0.188 | -0.0075 | 0.266 | 2 | 0.411 | 0.844 | -0.979 (inactive) |
